Measurements as given in PubChem BioAssay.

Each compound was assayed against Carbonic anhydrase 2 (Homo sapiens) (UniProt P00918) (assay: compounds binding carbonic anhydrase 2 – biochemical, small-molecule microarray, Alexa647-labelled CAII, profiling panel (AID 1122)). Settings: CAII-A647 binding fluorescence, higher = more signal.

SMILES	composite z-score
CN1CCC(CCCO)=CC1C1CC1 (centres undefined)	0.299
NC(=O)NCC#Cc1ccc2c(c1)[C@]1(C(=O)N2)[C@H](C(=O)N2CCCCCCC2)[C@H]2C(=O)O[C@H](c3ccccc3)[C@H](c3ccccc3)N2[C@@H]1c1ccccc1OCCO	0.953
C=CCC(OC(C)=O)[C@@H]1[C@@H](N(Cc2cc3ccccc3o2)C(=O)c2ccc(C)cc2)c2cc(OCCCO)ccc2N1C(=O)c1ccc2ccccc2n1 (some centres undefined)	-0.135
CO[C@H]1COC(=O)[C@H](C)COC(=O)[C@H](Cc2ccccc2)NC(=O)CC=C[C@H]1C	-0.612
C=CC[C@@]12N=C(c3ccc(OCCCO)cc3)O[C@@H]1c1ccccc1CN(Cc1ccccc1)C2=O	0.496
CCCC[C@@H]1C[C@H]1[C@@H](NC(=O)c1cccs1)c1ccc(Cl)cc1	-0.346
CO[C@H]1COC(=O)[C@H](CCSC)NC(=O)CC=C[C@@H](C)COC(=O)[C@@H](OCc2ccccc2)C=C[C@@H]1C	-0.498
O=C1c2ccccc2[C@@]2(Cc3ccccc3N(CC(F)(F)F)C2=O)[C@H](c2ccc(CO)cc2)N1C1CCCCC1	0.807
CC(C)(C)OC(=O)CC[C@@]1(C(=O)NCc2ccccc2)N=C(c2ccc(OCCCO)cc2)O[C@@H]1c1ccccc1	0.655
CC[C@H]1C2=C3C(CC[C@H]4C(OC)OC[C@](C)([C@@H]34)N(C(=O)OC(C)(C)C)C2)C(CO)C1CO (some centres undefined)	0.486
CO[C@]12C=C(Br)[C@@H](C[C@@H]1c1ccccc1)[C@@]1(CO1)C2=O	0.143
COCCOC(=O)N1C(=O)[C@@]2(c3cc(C#CC4=CCCCC4)ccc31)[C@H](C(=O)NC[C@H](O)c1ccccc1)[C@H]1C(=O)O[C@H](c3ccccc3)[C@H](c3ccccc3)N1[C@@H]2c1ccc(OCCO)cc1	0.224
C=C(CCCC)/C(=C/C[C@@H](OC(=O)c1ccncc1)c1cccc(OCCO)c1)c1cc(C(=O)OC)ccc1OC	0.57
COCCOC(=O)N1C(=O)[C@@]2(c3cc(C#CCC(C(=O)OC)C(=O)OC)ccc31)[C@H](C(=O)N1CCN(c3ncccn3)CC1)[C@H]1C(=O)O[C@H](c3ccccc3)[C@H](c3ccccc3)N1[C@@H]2c1ccc(O)cc1	0.55
Cc1ccc(N2C(=O)c3ccccc3[C@](C)(C(=O)O)[C@@H]2c2ccc(CO)cc2)nc1	0.289
CN(C)CCCC[C@@H]1NC(=O)[C@@H]2C[C@H](C(=O)NCCCCCNC(=O)CS)[C@H](c3ccc(O)cc3)N2C1=O	0.58
C=CCC(OC(C)=O)[C@@H]1[C@@H](N(Cc2ccc(-c3cccc(C(F)(F)F)c3)o2)C(=O)Cc2ccc(F)cc2)c2cc(OCCCO)ccc2N1C(=O)c1ccc(-c2ccccc2)cc1 (some centres undefined)	-0.215
C=CC[C@]1(C(=O)NCC(O)CO)N=C(c2ccc(OCCCO)cc2)O[C@H]1c1ccccc1 (some centres undefined)	0.793
CCOC(=O)C1=CC[C@@H](c2ccccc2)N(S(=O)(=O)c2ccc(C)cc2)[C@H]1C	0.671
O=C1O[C@H](c2ccccc2)[C@H](c2ccccc2)N2[C@H]1[C@@H](C(=O)NC[C@H](O)c1ccccc1)[C@]1(C(=O)Nc3ccc(C#CC4=CCCCC4)cc31)[C@H]2c1ccc(OCCO)cc1	0.522
COC(=O)Cn1c(C(=O)N2CCCC2)cc2c1C[C@H]1CN(C(=O)c3ccccc3)[C@@](Cc3ccc(OC)cc3)(C(=O)OC)[C@@H]21	0.587
COC(=O)C1=CC(c2ccc(CO)cc2)=CC(c2cccs2)N(Cc2cccc(OC(F)(F)F)c2)C=C1C(=O)OC (centres undefined)	0.671
O=C/C=C/c1ccccc1Cl	0.408
CCOC(=O)C[C@H]1[C@H](OC(=O)c2ccccc2-c2ccccc2)[C@@H](NC(=O)C2CCCCC2)c2cc(OCCCO)ccc2N1C(=O)c1ccccc1	0.393
CC1=C([C@H](O)CCc2ccccc2)[C@H](CO)[C@@H]2C(=O)N(Cc3ccccc3)C(=O)[C@@H]2C1	0.347
C#CCCCON=C1C[C@@H](O)[C@@H](O)[C@@H]2[C@@H]3C(=O)N(Cc4ccc5c(c4)OCO5)C(=O)[C@@H]3CC[C@H]12	0.495
CC(C)CNC(=O)[C@@]1(C)c2ccccc2C(=O)N(Cc2ccc(OC(F)(F)F)cc2)[C@H]1c1ccc(CO)cc1	0.706
CCCC=C(CCC)[C@@H](NC(=O)c1ccccc1)c1ccccc1	-0.247
CO[C@H]1O[C@H](CO)[C@@H](OC(=O)Nc2ccccc2)[C@H](OC(=O)Nc2ccc3c(c2)OCO3)[C@@H]1OC(=O)Nc1ccc2c(c1)OCO2	0.655
